We go through 40 molecules from PubChem BioAssay (Tox21).

Records with an inconclusive call do not appear. Entries that show only a call come without a potency. More than one record can exist for a structure, and the calls need not agree. Active and inactive are the calls of the source. Calls follow the shape of the full dose curve.
Potency is read from the fitted curve at half-maximal effect.

The nature of the test: qHTS assay to identify small molecule agonists of the hypoxia (HIF-1) signaling pathway - cell viability counter screen (AID 1224844). Also: nearly all actives have a fitted effect of over 50% in size. The note with it: HRE-bla ME-180 viability, CellTiter-Glo luminescence, 17 h; series mostly up to 76.8 µM. An excerpt: National Center for Advancing Translational Sciences [NCATS]
NIH Chemical Genomics Center [NCGC]
U.S. Environmental Protection Agency [EPA]
National Institutes of Environmental Health Sciences [NIEHS]
National Toxicology Program [NTP]
U.S. Food and Drug Administration [FDA]
Hypoxia-inducible factor-1 (HIF-1) is the major hypoxia-regulated transcription factor that controls cellular responses to low oxygen concentration. HIF-1 is composed of two subunits: hypoxia responsive HIF-1-alpha and constitutively expressed HIF-1-beta, which is also known as aryl hydrocarbon receptor nuclear translocator. During hypoxic conditions, HIF-1-alpha heterodimerizes with HIF-1-beta and translocates into the nucleus where the HIF-1 complex binds to the hypoxia-response element (HRE) and activates expression of target genes such as VEGF (vascular endothelial growth factor). The HIF-1 pathway is essential to normal growth and development, and is involved in the pathophysiology of cancer, inflammation, and ischemia.
Using a beta-lactamase reporter-gene under control of the hypoxia response element, a cell-based assay [CellSensor(TM) HRE-bla ME-180 from Life Technologies, Carlsbad, CA] was used to measure hypoxia-induced signaling. Tox21 10K library compounds were measured for their ability to induce the reporter gene activity. The cytotoxicity of the Tox21 compound library against HRE-bla ME-180 cell line was tested in parallel by measuring cell viability using CellTiter-Glo assay (Promega, Madison, WI) in the same assay wells.
Tox21 Assay Protocol Summary:
HRE-bla ME-180 cells were dispensed at 2,000 cells per well in 6 uL of assay medium containing 0.5% dialyzed FBS into black wall/clear-bottom 1536-well plates using a Multidrop Combi (Thermo Scientific, Waltham, MA) dispenser. After the assay plates were incubated at 37C and 5% CO2 for 5 hrs, 23 nL of compounds dissolved in DMSO, positive controls or DMSO only was transferred to each well of the assay plate using a Pintool station (Kalypsys, San Diego, CA). The assay plates were incubated at 37C and 5% CO2 for 17 hrs. One uL of LiveBLAzerTM B/G FRET substrate (CCF4-AM) (Life Technologies) was added to each well using a Flying Reagent Dispenser (FRD, Aurora Discovery, San Diego, CA). After 2 hr incubation at room temperature, fluorescence intensity (405 nm excitation, 460 nm and 530 nm emissions) was measured using an Envision plate reader (PerkinElmer, Shelton, CT). For cytotoxicity, 4 ul/well of CellTiter-Glo reagent was added into the assay plates using an FRD. After 30 min incubation at room temperature, the luminescence intensity was measured using a ViewLux plate reader (PerkinElmer).
`COC(=O)/C=C\C(=O)OC`: the Potency entry was “inactive”.

Consider `O=C1C(N(CO)C(=O)NCO)N(CO)C(=O)N1CO` (stereo not given), for which the Potency entry is “inactive”.

Take `CCCCCCCCCCCCCC(=O)O`: the Potency result was “inactive”.

In the case of `Cc1ccc(Cl)cc1`, the Potency entry is “inactive”.

Regarding `Cc1ccncc1`, the Potency entry was “inactive”.

As for `Cc1ccccc1C=O`, the Potency result is “inactive”.

On to `CC(=O)OCc1ccc2c(c1)OCO2`, for which the Potency entry is “inactive”.

With `NCCNCCNCCN`, the Potency entry was “inactive”.

As for `C[Si](C)(C)N[Si](C)(C)C`, the Potency result is “inactive”.

Take `CC/C(C)=N/O`: the Potency entry is “inactive”.

`Cc1cc(C)c(O)c(C)c1`: the Potency entry was “inactive”.

`CN1CCCC1=O`: the Potency result was “inactive”.

As for `Cc1ccc(C(C)C)cc1`, the Potency entry is “inactive”.

Take `CCCCCCCCC(=O)O`: the Potency result is “inactive”.

On to `O=C(O)C1=NN(c2ccc(S(=O)(=O)O)cc2)C(=O)C1`, for which the Potency entry is “inactive”.

Consider `OCC(O)CS` (stereo not given), for which the Potency result was “inactive”.

Regarding `CC(C)c1ccc(C(C)C)cc1`, the Potency entry was “inactive”.

For the molecule `COC(=O)OC`, the Potency result was “inactive”.

With `Cc1ccc([N+](=O)[O-])cc1N`, the Potency result is “inactive”.

Take `CCOC(=O)CC(=O)OCC`: the Potency result is “inactive”.

With `Cc1ncc(CO)c(CO)c1O`, the Potency result was “inactive”.

In the case of `O=[N+]([O-])c1ccccc1C(F)(F)F`, the Potency entry was “inactive”.

With `NC(N)=S`, the Potency entry was “inactive”.

Turning to `CC(C)(CO)CO`, the Potency entry was “inactive”.

With `OB(O)O`, the Potency entry is “inactive”.

Take `CCc1cccc(CC)c1N`: the Potency entry is “inactive”.

Turning to `Cc1cc(CC(=O)O)n(C)c1C(=O)c1ccc(Cl)cc1`, the Potency result was “inactive”.

`CC1=CC(=O)CC(C)(C)C1`: the Potency is 4.49 µM (active) and inactive.

For `CCCCCCC(=O)O`, the Potency result is “inactive”.

`CN1Cc2c(N)cccc2C(c2ccccc2)C1` (stereo not given): the Potency entry was “inactive”.

`COc1ccc2cc3[n+](cc2c1OC)CCc1cc2c(cc1-3)OCO2`: the Potency entry is “inactive”.

As for `OC[C@H]1O[C@@H](Oc2ccc(O)cc2)[C@H](O)[C@@H](O)[C@@H]1O`, the Potency entry is “inactive”.

For `C=CC(=O)NCOCCCC`, the Potency result was “inactive”.

As for `OC1CCCCC1`, the Potency entry was “inactive”.

Take `CC(=O)OC(C)(C)C1CC=C(C)CC1` (stereo not given): the Potency result was “inactive”.

Turning to `CC(O)CNCC(C)O` (stereo not given), the Potency result was “inactive”.

As to `O=[N+]([O-])c1cc(C(F)(F)F)ccc1Cl`, the Potency result is “inactive”.

With `NC1CCCCC1N` (stereo not given), the Potency entry was “inactive”.

`CCCOC(=O)NCCCN(C)C`: the Potency entry was “inactive”.

As for `O=C1CCCCCCCCCCC1`, the Potency entry is “inactive”.
